According to the supplement of paper PMC9262897, “Low-cost anti-mycobacterial drug discovery using engineered E. coli” (Nature Communications, 2022):
Where a name gives a salt, the structure may show the parent alone. ± gives the standard deviation of the averaged measurements.

Tests used:
Assay in all cases: growth (OD600 after 10 h); higher = more growth (less inhibition)
[1] = system: E. coli TESEC Alr+ wild-type control; details: compound 0.1 mM; raw OD600 reference: median of DMSO wells 0.241, cell-free background 0.041
Experimental: (§1)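 TESEC Mtb Alr E. coli, or the Alr+ wild-type control, in 384-well plates with Prestwick library compounds at 0.1 mM and 1% DMSO, across arabinose induction levels of 1E3 to 1E7 nM. Growth is read as OD600 after 10 h at 37 °C in triplicate biological replicates.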

E. coli TESEC Mtb Alr [2] = details: compound 0.1 mM
Experimental: as §1

E. coli TESEC Mtb Asd = details: compound 0.1 mM
Experimental: (§2)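 TESEC E. coli strains in which the native enzyme is deleted and replaced by arabinose-inducible Mtb Asd, DapB, CysH or TrpD, each grown in its selective medium. Strains were screened against the Prestwick library at 0.1 mM and 1% DMSO in 384-well format at low and high arabinose induction. Growth is read as OD600 after 10 h in triplicate.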

E. coli TESEC Mtb DapB = details: compound 0.1 mM
Experimental: as §2

[3] = system: E. coli TESEC Alr+ wild-type control; details: compound 0.1 mM; raw OD600 reference: median of DMSO wells 0.49, cell-free background 0.052
Experimental: (§3)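 TESEC Mtb Alr E. coli (ΔaraC ΔtolC ΔentC Δalr ΔdadX, arabinose-inducible Mtb Alr) or the Alr+ wild-type control strain, grown in defined M9-fructose medium without D-alanine in 96-well plates with Prestwick library compounds at 0.1 mM and 1% DMSO. Low Alr induction is 0.1 µM arabinose and high induction is 10 mM arabinose.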

E. coli TESEC Mtb Alr [4] = details: compound 0.1 mM; remark: listed apart in the source
Experimental: as §3

[5] = arabinose 1000 nM, raw OD600 reference: median of DMSO wells 0.294, cell-free background 0.041
[6] = arabinose 10000 nM, raw OD600 reference: median of DMSO wells 0.264, cell-free background 0.041
[7] = arabinose 100000 nM, raw OD600 reference: median of DMSO wells 0.201, cell-free background 0.041
[8] = arabinose 1000000 nM, raw OD600 reference: median of DMSO wells 0.193, cell-free background 0.041
[9] = arabinose 10000000 nM, raw OD600 reference: median of DMSO wells 0.146, cell-free background 0.041
[10] = arabinose induction (level): High, raw OD600 reference: median of DMSO wells 0.331, cell-free background 0.041
[11] = arabinose induction (level): Low, raw OD600 reference: median of DMSO wells 0.417, cell-free background 0.041
[12] = arabinose induction (level): High, raw OD600 reference: median of DMSO wells […], cell-free background 0.041
[13] = arabinose induction (level): Low, raw OD600 reference: median of DMSO wells 0.227, cell-free background 0.041
[14] = arabinose 100 nM, raw OD600 reference: median of DMSO wells 0.413, cell-free background 0.052
[15] = arabinose 10000000 nM, raw OD600 reference: median of DMSO wells […], cell-free background 0.052

| SMILES | growth [1] | growth (E. coli TESEC Mtb Alr [2]; [5]) | growth (E. coli TESEC Mtb Alr [2]; [6]) | growth (E. coli TESEC Mtb Alr [2]; [7]) | growth (E. coli TESEC Mtb Alr [2]; [8]) | growth (E. coli TESEC Mtb Alr [2]; [9]) | growth (E. coli TESEC Mtb Asd; [10]) | growth (E. coli TESEC Mtb Asd; [11]) | growth (E. coli TESEC Mtb DapB; [12]) | growth (E. coli TESEC Mtb DapB; [13]) | growth [3] | growth (E. coli TESEC Mtb Alr [4]; [14]) | growth (E. coli TESEC Mtb Alr [4]; [15]) |
| --- | --- | --- | --- | --- | --- | --- | --- | --- | --- | --- | --- | --- | --- |
| O=C(N/N=C/c1ccc([N+](=O)[O-])o1)c1ccc(O)cc1 [Nifuroxazide] | 0.148 ± 0.0071 | 0.217 ± 0.018 | 0.0914 ± 0.0034 | 0.164 ± 0.022 | 0.0664 ± 0.0028 | 0.133 ± 0.0085 | 0.053 ± 0.00057 | 0.0519 ± 0.0049 | 0.0553 ± 0.0015 | 0.0557 ± 0.0021 | 0.0581 ± 0.0039 | 0.0646 ± 0.0031 | 0.0578 ± 0.0014 |
| O=C(O)c1ccccc1Nc1cccc(C(F)(F)F)c1 [Flufenamic acid] | 0.0528 ± 0.00081 | 0.05003 ± 0.00047 | 0.04063 ± 0.00038 | 0.0593 ± 0.0024 | 0.04467 ± 0.00032 | 0.05807 ± 0.00038 | 0.0691 ± 0.017 | 0.0784 ± 0.0046 | 0.117 ± 0.0058 | 0.181 ± 0.046 | 0.114 ± 0.0046 | 0.0904 ± 0.038 | 0.0543 ± 0.00078 |
| C#C[C@]1(O)CC[C@H]2[C@@H]3CCC4=CCCC[C@@H]4[C@H]3CC[C@@]21C [Lynestrenol] | 0.237 ± 0.0046 | 0.297 ± 0.0055 | 0.266 ± 0.015 | 0.18 ± 0.033 | 0.164 ± 0.0081 | 0.15 ± 0.0066 | 0.312 ± 0.033 | 0.387 ± 0.039 | 0.174 ± 0.0039 | 0.198 ± 0.027 | 0.451 ± 0.013 | 0.394 ± 0.0051 | 0.289 ± 0.0077 |
| C(=C\c1ccccc1)/CN1CCN(C(c2ccccc2)c2ccccc2)CC1 [Cinnarizine] | 0.202 ± 0.0048 | 0.246 ± 0.015 | 0.251 ± 0.014 | 0.18 ± 0.011 | 0.147 ± 0.0054 | 0.149 ± 0.0039 | 0.277 ± 0.079 | 0.395 ± 0.02 | 0.205 ± 0.011 | 0.223 ± 0.019 | 0.539 ± 0.055 | 0.431 ± 0.0055 | 0.375 ± 0.0072 |
| O=C(O)CN(CCN(CC(=O)O)CC(=O)O)CCN(CC(=O)O)CC(=O)O [Pentetic acid] | 0.049 ± 0.00062 | 0.0429 ± 0.00085 | 0.03913 ± 0.00012 | 0.04467 ± 5.8e-05 | 0.0427 ± 0.00091 | 0.0607 ± 0.00086 | 0.115 ± 0.02 | 0.0868 ± 0.024 | 0.0936 ± 0.0035 | 0.0709 ± 0.0042 | 0.0804 ± 0.0038 | 0.0559 ± 0.0086 | 0.061 ± 0.001 |
| CCCCc1cc2ccccc2c(OCCN(C)C)n1 [Dimethisoquin hydrochloride] | 0.177 ± 0.0065 | 0.182 ± 0.0035 | 0.162 ± 0.0045 | 0.199 ± 0.0029 | 0.0689 ± 0.0025 | 0.1567 ± 0.0013 | 0.154 ± 0.0042 | 0.171 ± 0.015 | 0.167 ± 0.014 | 0.184 ± 0.012 | 0.444 ± 0.022 | 0.3984 ± 0.0029 | 0.308 ± 0.011 |
| C[C@H](Cc1cc2c(c(C(N)=O)c1)N(CCCO)CC2)NCCOc1ccccc1OCC(F)(F)F [Silodosin] | 0.1773 ± 0.001 | 0.251 ± 0.0074 | 0.273 ± 0.0053 | 0.171 ± 0.019 | 0.158 ± 0.015 | 0.14 ± 0.0083 | 0.302 ± 0.092 | 0.474 ± 0.012 | 0.201 ± 0.02 | 0.206 ± 0.033 | 0.442 ± 0.056 | 0.407 ± 0.011 | 0.329 ± 0.018 |
| CCCCN1CCCCC1C(=O)Nc1c(C)cccc1C (centres undefined) [Bupivacaine hydrochloride] | 0.2359 ± 0.0017 | 0.301 ± 0.0072 | 0.247 ± 0.0053 | 0.21 ± 0.0045 | 0.167 ± 0.0039 | 0.157 ± 0.0046 | 0.257 ± 0.046 | 0.418 ± 0.025 | 0.187 ± 0.013 | 0.266 ± 0.047 | 0.489 ± 0.051 | 0.409 ± 0.01 | 0.339 ± 0.014 |
